# Laboratory results reported in PubChem BioAssay (EPA / NIEHS).
# Activity calls are given as the source filed them. Rule for the calls: active = hit-call score of the fitted dose curve at least 0.9, where 1 is the maximum; inactive = score below 0.9.
# Experiment: ATG_NFI_CIS: Attagene CIS-FACTORIAL HepG2 Assay for human Nuclear Factor I (NFI) (AID 2282989)
# Settings: HepG2 cis-regulatory reporter, NFI response element transcription; actives raise or lower the signal
# Description: ATG_CIS is a cell-based, multiplexed-readout assay that uses HepG2, a human liver cell line, with measurements taken at 24 hours after chemical dosing in a 24-well plate.ATG_NFI_CIS is one of 52 assay component(s) measured or calculated from the ATG_CIS assay. It is designed to make measurements of mRNA induction, a form of inducible reporter, as detected with fluorescence intensity signals by Reverse transcription polymerase chain reaction (RT-PCR) and Capillary electrophoresis technology.Data from the assay component ATG_NFI_CIS was analyzed into 1 assay endpoint. This assay endpoint, ATG_NFI_CIS, was analyzed with bidirectional fitting relative to DMSO as the negative control and baseline of activity. Using a type of inducible reporter, measures of mRNA for gain or loss-of-signal activity can be used to understand the reporter gene at the transcription factor-level as they relate to the gene NFIA. Furthermore, this assay endpoint can be referred to as a primary readout, because this assay has produced multiple assay endpoints where this one serves a reporter gene function. To generalize the intended target to other relatable targets, this assay endpoint is annotated to the dna binding intended target family, where the subfamily is nuclear factor I.
# Human liver HepG2 cells are transiently transfected with multiple reporter transcription units (MRTUs) in 6-well plates using FuGene 6 reagent (Roche; 3 ml FuGene/1 mg DNA). The MRTU constructs are regulated by a cis-regulating element (promoter). […] A major difference between the CIS and TRANS system is that in CIS activities of endogenous TFs are measured, whereas the TRANS assay evaluates changes in activities of exogenous, chimeric NR-Gal4 proteins. […] At the end of 24 hour incubation, total RNA was isolated using TriZol reagent (Invitrogen). The isolated RNA is then reverse-transcribed using oligo(dT) primer and Mo-MLV reverse transcriptase (Invitrogen) with DNAse I (Ambion) treatment for 30 min. The one-tenth of the produced cDNA was amplified by PCR using Taq DNA polymerase (Invitrogen) and two reporter sequence-specific primers. The PCR products were fluorescently labeled by primer extension with 6-arboxyfluorescein (6-FAM) 5'-labeled reporter sequence-specific primer (2 min at 95 C, 20 s at 68 C and 10 min at 72 C) and these products were digested with 5U of HpaI (New England Biolabs) for 2h at 37 C. The fragments were purified using Qiaquick PCR columns (Qiagen), analyzed on an ABI 3130xL genetic analyzer (Applied Biosystems) with peak positions identified by using a set of X-rhodamine (ROX)-labeled MapMarker1000 molecular weight standards (BioVentures). The raw capillary electrophoresis data was processed using Attagraph software (Attagene).
SMILES,outcome,AC50
COP(=O)(OC)SCn1c(=O)oc2cc(Cl)cnc21,inactive,
Cc1ccn2nc(S(=O)(=O)Nc3c(F)cccc3F)nc2n1,inactive,
CCCOCC(=Nc1ccc(Cl)cc1C(F)(F)F)n1ccnc1,inactive,
CC[C@H](C)[C@H]1O[C@]2(C=C[C@@H]1C)C[C@@H]1C[C@@H](C/C=C(\C)[C@@H](O[C@H]3C[C@H](OC)[C@@H](O[C@H]4C[C@H](OC)[C@@H](NC)[C@H](C)O4)[C@H](C)O3)[C@@H](C)/C=C/C=C3\CO[C@@H]4[C@H](O)C(C)=C[C@@H](C(=O)O1)[C@]34O)O2,inactive,
COP(=O)(NC(C)=O)SC (stereo not given),inactive,
CON=C(C(=O)OC)c1ccccc1CON=C(C)c1cccc(C(F)(F)F)c1,inactive,
CCC(=O)Nc1ccc(Cl)c(Cl)c1,,10.5 µM (active)
CC(=NC#N)N(C)Cc1ccc(Cl)nc1,inactive,
CCC(=NOC/C=C/Cl)C1=C(O)CC(C2CCOCC2)CC1=O (stereo not given),inactive,
O=c1ccc(=O)[nH][nH]1,inactive,
CN(C)[C@@H]1C(=O)C(C(N)=O)=C(O)[C@@]2(O)C(=O)C3=C(O)c4c(O)cccc4[C@@](C)(O)[C@H]3[C@H](O)[C@@H]12,inactive,
C#CC(C)(C)NC(=O)c1cc(Cl)cc(Cl)c1,inactive,
N#CSCSC#N,inactive,
CCOP(=S)(OCC)OC(Cl)C(Cl)(Cl)Cl (stereo not given),inactive,
CCCSP(=O)(OCC)Oc1ccc(Br)cc1Cl (stereo not given),inactive,
CC1(C(=O)Nc2ccc(O)c(Cl)c2Cl)CCCCC1,inactive,
COc1ccc(C(=CC(=O)N2CCOCC2)c2ccc(Cl)cc2)cc1OC,inactive,
C[N+]1(C)CCCCC1,inactive,
Nc1nc(N)nc(NC2CC2)n1,inactive,
CCCCN(CC)c1c([N+](=O)[O-])cc(C(F)(F)F)cc1[N+](=O)[O-],inactive,

SMILES,outcome,AC50
COP(=O)(OC)C(O)C(Cl)(Cl)Cl (stereo not given),inactive,
CCC(CC)Nc1c([N+](=O)[O-])cc(C)c(C)c1[N+](=O)[O-],inactive,
CCc1cccc(C)c1N(C(=O)CCl)C(C)COC (stereo not given),inactive,
CNC(=O)Oc1cccc2c1OC(C)(C)O2,,50 µM (active)
CCOP(=S)(OCC)Oc1cc(C)nc(C(C)C)n1,inactive,
O=[N+]([O-])c1cc(C(F)(F)F)c(Cl)c([N+](=O)[O-])c1Nc1ncc(C(F)(F)F)cc1Cl,inactive,
CCOP(=S)(OCC)SCCSCC,inactive,
Cc1nn(-c2cc(NS(C)(=O)=O)c(Cl)cc2Cl)c(=O)n1C(F)F,inactive,
COc1cccc(C(=O)NN(C(=O)c2cc(C)cc(C)c2)C(C)(C)C)c1C,inactive,
C=C(C)[C@H]1Cc2c(ccc3c2O[C@@H]2COc4cc(OC)c(OC)cc4[C@@H]2C3=O)O1,inactive,
CCCCOC(=O)[C@@H](C)Oc1ccc(Oc2ccc(C#N)cc2F)cc1,inactive,
CN1COCN(Cc2cnc(Cl)s2)C1=N[N+](=O)[O-],inactive,
CNC(=O)ON=C(SC)C(=O)N(C)C,inactive,
CCCOc1nn(C(=O)NS(=O)(=O)c2ccccc2C(=O)OC)c(=O)n1C,inactive,
CCOC(=O)CC(SP(=O)(OC)OC)C(=O)OCC (stereo not given),inactive,
O=C(O)c1cc(Oc2ccc(C(F)(F)F)cc2Cl)ccc1[N+](=O)[O-],inactive,
C[Si](Cn1cncn1)(c1ccc(F)cc1)c1ccc(F)cc1,inactive,
CC(C)[C@H](C(=O)O[C@H](C#N)c1cccc(Oc2ccccc2)c1)c1ccc(Cl)cc1,inactive,
COc1cc(OC)nc(Sc2cccc(Cl)c2C(=O)O)n1,inactive,
CC(C1CC1)C(O)(Cn1cncn1)c1ccc(Cl)cc1 (stereo not given),inactive,
